# Reference: ChEMBL document CHEMBL2218924, “A broad activity screen in support of a chemogenomic map for kinase signalling research and drug discovery” (Biochem J, 2013)
# What was measured:
# [1] = target: Serine/threonine-protein kinase WNK2 (Homo sapiens) (UniProt Q9Y3S1); details: at 10 µM
# [2] = target: Serine/threonine-protein kinase WNK3 (Homo sapiens) (UniProt Q9BYP7); details: at 1 µM
# [3] = target: Serine/threonine-protein kinase WNK3 (Homo sapiens) (UniProt Q9BYP7); details: at 10 µM
# [4] = target: Tyrosine-protein kinase Yes (Homo sapiens) (UniProt P07947); details: at 1 µM
# Chain of Tyrosine-protein kinase Yes (Homo sapiens) (P07947 2-543 limits assumed): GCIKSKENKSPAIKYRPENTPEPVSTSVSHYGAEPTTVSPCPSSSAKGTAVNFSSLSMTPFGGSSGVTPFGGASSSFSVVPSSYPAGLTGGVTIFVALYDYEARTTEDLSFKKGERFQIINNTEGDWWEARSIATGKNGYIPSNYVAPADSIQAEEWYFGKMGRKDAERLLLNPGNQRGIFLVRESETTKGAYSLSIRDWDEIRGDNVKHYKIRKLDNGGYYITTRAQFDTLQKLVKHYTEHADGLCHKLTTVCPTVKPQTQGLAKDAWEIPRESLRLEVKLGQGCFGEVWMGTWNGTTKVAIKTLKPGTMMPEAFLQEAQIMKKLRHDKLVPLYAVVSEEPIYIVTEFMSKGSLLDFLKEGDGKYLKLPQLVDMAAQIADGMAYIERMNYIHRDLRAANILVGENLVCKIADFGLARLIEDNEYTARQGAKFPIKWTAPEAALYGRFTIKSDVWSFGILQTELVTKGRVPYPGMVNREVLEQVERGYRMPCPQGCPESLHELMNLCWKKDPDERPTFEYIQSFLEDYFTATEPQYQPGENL
# [5] = target: Tyrosine-protein kinase Yes (Homo sapiens) (UniProt P07947); details: at 10 µM
# [6] = target: T1, Tyrosine-protein kinase ZAP-70 (Homo sapiens) (UniProt P43403); details: at 1 µM
# T1 sequence (whole entry): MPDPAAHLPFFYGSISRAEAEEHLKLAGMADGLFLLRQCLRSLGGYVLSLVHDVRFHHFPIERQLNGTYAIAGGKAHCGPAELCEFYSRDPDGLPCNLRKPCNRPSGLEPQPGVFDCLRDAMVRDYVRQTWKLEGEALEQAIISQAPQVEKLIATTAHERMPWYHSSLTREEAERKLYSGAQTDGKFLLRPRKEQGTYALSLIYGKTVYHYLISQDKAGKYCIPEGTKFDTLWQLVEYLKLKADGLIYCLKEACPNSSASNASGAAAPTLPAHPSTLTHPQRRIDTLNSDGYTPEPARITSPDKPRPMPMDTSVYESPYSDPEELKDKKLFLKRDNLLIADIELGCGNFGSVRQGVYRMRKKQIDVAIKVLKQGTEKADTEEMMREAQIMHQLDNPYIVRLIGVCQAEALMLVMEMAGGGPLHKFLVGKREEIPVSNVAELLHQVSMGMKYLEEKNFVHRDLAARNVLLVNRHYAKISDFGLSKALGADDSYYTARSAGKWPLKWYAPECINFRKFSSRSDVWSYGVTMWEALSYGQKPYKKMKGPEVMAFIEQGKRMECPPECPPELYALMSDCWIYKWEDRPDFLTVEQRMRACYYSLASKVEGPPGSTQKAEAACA
# [7] = target: Death-associated protein kinase 3 (Homo sapiens) (UniProt O43293); details: at 1 µM
# Chain of Death-associated protein kinase 3 (Homo sapiens) (O43293 whole entry, looked up): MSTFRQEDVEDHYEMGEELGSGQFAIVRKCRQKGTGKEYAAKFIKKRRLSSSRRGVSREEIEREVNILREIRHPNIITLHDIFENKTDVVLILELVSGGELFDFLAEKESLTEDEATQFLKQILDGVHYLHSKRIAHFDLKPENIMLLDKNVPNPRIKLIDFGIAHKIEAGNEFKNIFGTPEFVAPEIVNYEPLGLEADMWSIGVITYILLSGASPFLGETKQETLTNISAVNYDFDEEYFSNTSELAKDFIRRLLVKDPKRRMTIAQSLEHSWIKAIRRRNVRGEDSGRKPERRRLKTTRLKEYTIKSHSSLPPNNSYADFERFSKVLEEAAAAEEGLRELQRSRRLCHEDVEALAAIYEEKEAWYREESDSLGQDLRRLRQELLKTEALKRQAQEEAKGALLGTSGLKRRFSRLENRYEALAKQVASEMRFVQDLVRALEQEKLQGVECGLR
# [8] = target: Death-associated protein kinase 3 (Homo sapiens) (UniProt O43293); details: at 10 µM
# [9] = target: RAF proto-oncogene serine/threonine-protein kinase (Homo sapiens) (UniProt P04049); details: at 1 µM
# Chain of RAF proto-oncogene serine/threonine-protein kinase (Homo sapiens) (P04049 whole entry): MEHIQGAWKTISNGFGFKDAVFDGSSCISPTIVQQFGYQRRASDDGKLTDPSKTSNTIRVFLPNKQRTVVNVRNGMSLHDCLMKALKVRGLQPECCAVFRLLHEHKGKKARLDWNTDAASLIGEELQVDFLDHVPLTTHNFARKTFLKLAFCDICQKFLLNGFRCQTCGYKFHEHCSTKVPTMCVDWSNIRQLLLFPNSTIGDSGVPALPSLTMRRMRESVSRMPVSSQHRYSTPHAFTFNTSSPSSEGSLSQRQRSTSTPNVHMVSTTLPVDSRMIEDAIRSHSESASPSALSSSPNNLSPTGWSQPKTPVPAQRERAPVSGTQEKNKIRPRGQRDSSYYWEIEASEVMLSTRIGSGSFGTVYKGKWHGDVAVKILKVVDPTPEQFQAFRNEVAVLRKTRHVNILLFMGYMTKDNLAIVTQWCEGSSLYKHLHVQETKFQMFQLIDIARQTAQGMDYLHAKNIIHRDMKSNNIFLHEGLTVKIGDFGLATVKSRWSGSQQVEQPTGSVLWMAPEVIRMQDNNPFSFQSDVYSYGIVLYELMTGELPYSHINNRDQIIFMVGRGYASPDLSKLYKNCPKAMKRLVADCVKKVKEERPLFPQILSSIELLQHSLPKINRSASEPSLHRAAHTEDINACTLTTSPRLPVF
# [10] = target: RAF proto-oncogene serine/threonine-protein kinase (Homo sapiens) (UniProt P04049); details: at 10 µM
# Chain of Serine/threonine-protein kinase WNK2 (Homo sapiens) (Q9Y3S1 whole entry): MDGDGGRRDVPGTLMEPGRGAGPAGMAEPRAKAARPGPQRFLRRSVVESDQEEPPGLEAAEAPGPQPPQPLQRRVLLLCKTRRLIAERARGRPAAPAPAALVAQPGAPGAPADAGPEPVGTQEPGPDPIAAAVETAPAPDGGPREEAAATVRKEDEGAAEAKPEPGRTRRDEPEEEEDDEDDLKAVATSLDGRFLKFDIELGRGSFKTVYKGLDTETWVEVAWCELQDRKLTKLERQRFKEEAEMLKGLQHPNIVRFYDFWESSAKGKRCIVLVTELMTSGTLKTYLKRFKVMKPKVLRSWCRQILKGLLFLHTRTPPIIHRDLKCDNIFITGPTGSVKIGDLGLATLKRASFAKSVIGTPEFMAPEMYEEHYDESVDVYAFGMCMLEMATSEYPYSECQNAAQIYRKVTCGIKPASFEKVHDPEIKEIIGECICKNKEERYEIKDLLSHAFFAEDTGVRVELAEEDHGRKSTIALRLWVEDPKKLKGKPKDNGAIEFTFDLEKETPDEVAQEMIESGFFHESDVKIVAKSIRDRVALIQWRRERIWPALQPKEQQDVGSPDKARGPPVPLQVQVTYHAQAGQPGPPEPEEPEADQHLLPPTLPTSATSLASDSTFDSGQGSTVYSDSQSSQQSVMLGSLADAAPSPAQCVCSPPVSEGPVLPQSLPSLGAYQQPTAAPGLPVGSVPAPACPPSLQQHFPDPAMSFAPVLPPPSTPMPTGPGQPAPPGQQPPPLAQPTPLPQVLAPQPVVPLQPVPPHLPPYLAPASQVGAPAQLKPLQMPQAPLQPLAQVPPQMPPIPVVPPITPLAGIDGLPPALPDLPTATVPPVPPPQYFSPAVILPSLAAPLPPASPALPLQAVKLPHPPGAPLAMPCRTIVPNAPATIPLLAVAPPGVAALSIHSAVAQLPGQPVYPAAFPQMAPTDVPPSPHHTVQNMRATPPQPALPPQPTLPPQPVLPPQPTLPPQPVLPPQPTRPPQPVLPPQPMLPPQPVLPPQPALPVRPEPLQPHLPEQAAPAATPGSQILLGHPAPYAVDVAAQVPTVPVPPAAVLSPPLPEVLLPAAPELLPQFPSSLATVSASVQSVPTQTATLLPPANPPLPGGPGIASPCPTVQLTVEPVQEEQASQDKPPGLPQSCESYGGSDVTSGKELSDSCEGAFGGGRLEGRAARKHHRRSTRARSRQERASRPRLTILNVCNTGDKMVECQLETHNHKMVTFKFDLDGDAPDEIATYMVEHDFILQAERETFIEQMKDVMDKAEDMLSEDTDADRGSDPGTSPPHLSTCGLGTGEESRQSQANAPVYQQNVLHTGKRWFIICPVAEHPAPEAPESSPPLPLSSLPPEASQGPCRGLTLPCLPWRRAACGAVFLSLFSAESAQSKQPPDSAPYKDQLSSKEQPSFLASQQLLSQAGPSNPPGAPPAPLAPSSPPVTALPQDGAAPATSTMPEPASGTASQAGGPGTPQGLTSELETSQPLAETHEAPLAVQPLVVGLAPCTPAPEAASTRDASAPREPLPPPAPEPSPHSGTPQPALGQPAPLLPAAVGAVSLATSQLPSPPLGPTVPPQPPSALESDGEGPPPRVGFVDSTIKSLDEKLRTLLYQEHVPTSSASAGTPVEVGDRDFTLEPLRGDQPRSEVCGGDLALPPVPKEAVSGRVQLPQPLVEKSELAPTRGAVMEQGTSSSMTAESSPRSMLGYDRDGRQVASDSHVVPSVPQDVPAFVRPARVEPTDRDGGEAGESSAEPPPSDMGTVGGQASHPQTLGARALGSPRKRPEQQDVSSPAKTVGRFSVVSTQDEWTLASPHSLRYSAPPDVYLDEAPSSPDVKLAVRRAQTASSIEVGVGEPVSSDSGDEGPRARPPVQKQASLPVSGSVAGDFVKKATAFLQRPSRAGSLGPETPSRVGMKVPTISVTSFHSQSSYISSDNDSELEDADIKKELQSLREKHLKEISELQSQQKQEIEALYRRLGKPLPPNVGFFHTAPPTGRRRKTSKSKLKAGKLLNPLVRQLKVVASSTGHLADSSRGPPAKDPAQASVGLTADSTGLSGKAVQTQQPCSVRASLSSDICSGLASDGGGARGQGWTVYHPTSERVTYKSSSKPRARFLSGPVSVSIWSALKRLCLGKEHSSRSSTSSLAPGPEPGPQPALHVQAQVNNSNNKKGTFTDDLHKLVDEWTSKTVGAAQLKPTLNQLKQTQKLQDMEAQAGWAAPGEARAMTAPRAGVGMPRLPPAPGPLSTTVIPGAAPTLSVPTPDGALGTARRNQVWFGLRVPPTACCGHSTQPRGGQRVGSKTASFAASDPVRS
Compound,residual activity [1] [%],residual activity [2],residual activity [3] [%],residual activity [4] [%],residual activity [5] [%],residual activity [6] [%],residual activity [7] [%],residual activity [8] [%],residual activity [9] [%],residual activity [10] [%]
CN(C)c1ccc(/C=C2\C(=O)Nc3ccccc32)cc1,76,117% (inactive),90,98,64,121,108,97,94,85
CCOc1cc2ncnc(Nc3cccc(Br)c3)c2cc1OCC,79,99% (inactive),86,17,2,122,91,96,84,71
COc1cc2ncnc(Nc3ccc(O)c(Br)c3)c2cc1OC,70,87% (inactive),77,25,2,144,83,58,64,38
CC[n+]1c(/C=C/N(C)c2ccccc2)n(-c2ccccc2)c2ccc(-c3nc4ccccc4s3)cc21,35,100% (inactive),44,105,100,117,100,73,105,98
CC#CC(=O)Nc1cc2c(Nc3ccc(F)c(Cl)c3)ncnc2cn1,84,102% (inactive),79,101,90,103,90,100,82,92
O=c1cc(-c2cccc3c2Sc2ccccc2S3)oc(N2CCOCC2)c1,78,95% (inactive),87,109,91,113,104,99,96,55
CC(=O)O/N=C1\C(=C2\C(=O)Nc3cc(Br)ccc32)Nc2ccccc21,92,101% (inactive),94,42,4,106,99,71,80,75
CCC(=O)Nc1ccc2ncnc(Nc3cccc(Br)c3)c2c1,80,95% (inactive),80,85,50,86,75,100,77,90
COc1cccc(-c2cc(=O)c3ccccc3o2)c1N,102,82% (inactive),100,123,106,137,105,101,85,86
Cc1nc2cc3nc(-c4cccs4)cnc3cc2n1C,94,124% (inactive),71,106,59,135,97,102,97,95
COc1ccc(C(=O)Nc2sc3c(c2C(N)=O)CCCC3)cc1OC,84,101% (inactive),94,106,90,103,76,106,87,94
O=C1Nc2cc(Br)ccc2/C1=C1/Nc2ccccc2/C1=N\O,91,93% (inactive),93,1,4,97,38,18,77,68
COc1ccc(OC)c2c(=S)c3ccccc3[nH]c12,87,89% (inactive),89,100,100,90,93,90,87,83
Cn1cc(/C=C2\C(=O)Nc3ccc(S(N)(=O)=O)cc32)c2ccccc21,85,97% (inactive),75,8,2,107,106,90,91,100
Nc1ccc2ncnc(NCCc3ccc(Oc4ccccc4)cc3)c2c1,82,102% (inactive),87,63,33,109,111,111,82,77
C[C@@H](N)[C@H]1CC[C@H](C(=O)Nc2ccncc2)CC1,90,106% (inactive),102,108,94,92,101,99,100,108
